# Assay results published in PubChem BioAssay AID1224904 (Broad Institute, 2016).
# In all, about 37,000 compounds went through this assay and about 290 (0.78%) were called active. Another 10% or so got no clear call; they are omitted.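 Rule for the calls: active = mean inhibition of at least 10% in the main channel, exceeding the control channel by a set limit; inconclusive = inhibition of 10% or more but channel gap under a set limit; inactive = mean inhibition below 10%.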 This excerpt belongs to a sample that is enriched for actives.
# Test: DUX4 transcriptional activity inhibition in cells – 293T cells, Gaussia and Italica luciferase, primary screen (AID 1224904);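 for activity change, negative = inhibition: 0% = median of neutral control wells and -100% = median of positive control wells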
# Conditions: 293T-iDUX4 ZSCAN4-Gaussia luciferase reporter, 24 h, stronger effect = lower value, concentration not given here; for Gaussia minus Italica difference: measured here: selective DUX4 reporter inhibition
# [1] = measured here: Italica tet-on control reporter
Structure (SMILES),"activity change, negative = inhibition","activity change, negative = inhibition [1]",Gaussia minus Italica difference
COc1ccc(S(=O)(=O)Nc2ccc3c(c2)C(=O)N([C@@H](C)CO)C[C@@H](C)[C@H](CN(C)C(=O)CCC(F)(F)F)OCCCC[C@H](C)O3)cc1,-0.224% (inactive),1.87%,-2.09%
COc1ccccc1-c1ccc2n(c1=O)C[C@@H]1[C@@H](CO)[C@H](C(=O)NCc3ccccc3Cl)N[C@H]21,-0.143% (inactive),-7.51%,7.37%
COc1ccccc1NC(=O)N[C@H]1C=C[C@H](CC(=O)N[C@@H](C)c2ccccc2)O[C@H]1CO,-2% (inactive),-1.1%,-0.906%
C[C@H]1CN([C@@H](C)CO)S(=O)(=O)c2ccc(-c3ccncc3)cc2O[C@H]1CN(C)S(C)(=O)=O,-0.678% (inactive),4.8%,-5.48%
CCCNC(=O)N1[C@H](CO)[C@@H]2c3ccccc3N(C(=O)C3CCOCC3)C[C@@H]21,-1.95% (inactive),-0.682%,-1.27%
O=C(CC1CC1)Nc1ccc2c(c1)[C@@H]1C[C@@H](CC(=O)NC3CCCCC3)O[C@H](CO)[C@@H]1O2,5.02% (inactive),5.44%,-0.425%
CC(C)OC(=O)N(C)C[C@@H]1OCc2ccccc2-c2c(n(C)c3ccccc23)C(=O)N([C@H](C)CO)C[C@H]1C,-4.14% (inactive),-0.897%,-3.24%
CN(C)C(=O)c1cccc(-c2ccc(C3[C@@H]4CN(S(=O)(=O)c5ccc(F)cc5)C[C@H]3N4)cc2)c1 (stereo partly specified),-0.156% (inactive),-4.49%,4.34%
CN1[C@@H]2c3ccc(-c4ccc(F)cc4)c(=O)n3C[C@H]1[C@H](CO)[C@H]2C(=O)NC1CCC1,6.4% (inactive),-1.88%,8.27%
O=C(C[C@@H]1CC[C@@H]2[C@H](COC[C@H](O)CN2S(=O)(=O)c2ccc(F)cc2)O1)NCc1ccc(Cl)c(Cl)c1,-7.18% (inactive),-12.4%,5.22%
CCCC#Cc1ccc([C@@H]2[C@@H](C#N)N(C(=O)C3CCC3)[C@H]2CO)cc1,0.61% (inactive),1.62%,-1.01%
N#C[C@@H]1N[C@@H](CO)[C@@H]1c1ccc(C#Cc2ccccc2F)cc1,0.819% (inactive),0.652%,0.167%
C/C=C/c1ccc([C@H]2[C@@H](CO)N(C(=O)CN(C)C)C23CN(C(=O)C2CCCC2)C3)cc1,-0.233% (inactive),-6.7%,6.47%
O=C(c1ccncc1)N1CC2(C1)[C@@H](c1ccccc1)[C@H](CO)N2C(=O)c1ccncc1,9.03% (inactive),0.77%,8.26%
C[C@@H]1CN([C@H](C)CO)C(=O)c2c(c3ccccc3n2C)-c2ccccc2CO[C@@H]1CN(C)Cc1ccc(F)cc1,-34.5% (active),-8.76%,-25.8%
CN1C(=O)c2cc(NC(=O)c3ccc(F)c(F)c3)ccc2OC[C@H]2O[C@@H](CC(=O)N3CCCCC3)CC[C@H]21,-2.75% (inactive),-1.85%,-0.906%
CN1C(=O)c2cc(NC(=O)c3ccc(F)cc3)ccc2OC[C@H]2O[C@H](CC(=O)N3CCOCC3)CC[C@@H]21,1.69% (inactive),-7.81%,9.5%
O=C([C@H]1[C@H](CO)[C@H]2Cn3c(cccc3=O)[C@@H]1N2Cc1cocn1)N1CCCCC1,0.941% (inactive),1.28%,-0.343%
COCC(=O)N[C@@H]1C=C[C@@H](CC(=O)N2CCCCC2)O[C@@H]1CO,6.06% (inactive),-1.08%,7.14%
CC(C)[C@@H]1COCc2cn(nn2)CC[C@@H](C)C(=O)N1,-4.81% (inactive),-0.475%,-4.34%
C[C@@H]1CC=CC[C@H](c2ccc(F)cc2)NC(=O)[C@@H](Cc2ccccc2)N(C)C(=O)c2ccccc2O1 (mixture of isomers),-2.82% (inactive),-1.88%,-0.938%
COc1ccccc1CN1CC[C@@H]2[C@@H](CO)Nc3ccc(C#Cc4ccccc4)cc3[C@@H]21,-0.512% (inactive),16%,-16.5%
CCCNC(=O)[C@@H]1[C@@H](CO)[C@@H]2Cn3c(cccc3=O)[C@H]1N2C(=O)C1CCC1,-0.71% (inactive),1.58%,-2.29%
C[C@@H]1CN([C@H](C)CO)C(=O)c2c(c3ccccc3n2C)-c2ccccc2CO[C@@H]1CN(C)Cc1ccccc1C(F)(F)F,-42% (active),-5.06%,-36.9%
COc1cccc(CNC(=O)C[C@@H]2CC[C@H]3[C@@H](COc4ccc(NC(=O)c5cccs5)cc4C(=O)N3C)O2)c1,-0.0474% (inactive),-2.71%,2.66%
Cc1ccccc1-c1ccc([C@H]2[C@H](CO)N3C(=O)CN(C(=O)c4cccnc4)C[C@@H]23)cc1,6.89% (inactive),11.7%,-4.8%
CCCNC(=O)N1C[C@@H](C)[C@@H](OC)CN(C)C(=O)c2ccc(NC(=O)C3CCC3)cc2OC[C@@H]1C,-2.74% (inactive),-2.2%,-0.535%

Structure (SMILES),"activity change, negative = inhibition","activity change, negative = inhibition [1]",Gaussia minus Italica difference
OC[C@H]1[C@@H](c2ccc(C#CC3(O)CCCC3)cc2)[C@H]2CN(Cc3cncnc3)CCCCN21,13.2% (inactive),12.8%,0.35%
CCCC(=O)Nc1ccc2c(c1)C(=O)N(C)[C@@H]1CC[C@H](CC(=O)NCCN3CCCCC3)O[C@@H]1CO2,-1.36% (inactive),5.24%,-6.6%
C[C@H](CO)N1C[C@H](C)[C@@H](CN(C)Cc2ccncc2)OCCCC[C@H](C)Oc2ccc(NS(=O)(=O)c3ccc(Cl)cc3)cc2C1=O,1.79% (inactive),8.83%,-7.04%
C[C@@H](O)C#Cc1ccc([C@@H]2[C@H](CO)N3CCCCN(S(=O)(=O)c4ccccc4)C[C@@H]23)cc1,10.1% (inactive),-3.26%,13.3%
C[C@@H]1CN([C@@H](C)CO)C(=O)c2c(c3ccccc3n2C)-c2ccccc2CO[C@@H]1CN(C)Cc1cccc(C(=O)O)c1,7.37% (inactive),5%,2.36%
O=C(CN1CCOCC1)N1CCCCN2[C@H](CO)[C@H](c3ccc(Br)cc3)[C@H]2C1,9.07% (inactive),-4.46%,13.5%
Cc1ccccc1S(=O)(=O)N(C)C[C@@H]1OCc2ccccc2-c2c(n(C)c3ccccc23)C(=O)N([C@H](C)CO)C[C@H]1C,-34% (active),-6.75%,-27.3%
CN1C(=O)c2cc(NS(=O)(=O)c3ccc(Cl)cc3)ccc2OC[C@H]2O[C@@H](CC(=O)O)CC[C@H]21,2.17% (inactive),-0.461%,2.63%
CN(C)C(=O)[C@@H]1[C@@H](CO)[C@@H]2Cn3c(cccc3=O)[C@H]1N2CC1CCCCC1,-1.56% (inactive),-4.57%,3%
COc1ccc(S(=O)(=O)N2CCCCN3[C@H](CO)[C@@H](c4ccc(C#CC(C)C)cc4)[C@H]3C2)cc1,-31.7% (active),-3.69%,-28%
CC(C)CN(C[C@@H]1N[C@@H](CO)[C@H]1c1ccccc1)C(=O)CN(C)C,0.487% (inactive),0.95%,-0.462%
CCC(=O)N1[C@H](CO)[C@@H]2c3ccccc3N(S(=O)(=O)c3ccccc3C)C[C@@H]21,-0.934% (inactive),-0.843%,-0.0907%
CCCN1C[C@@H](C)[C@H](OC)CN(C)C(=O)c2ccc(NC(=O)C3CCOCC3)cc2OC[C@@H]1C,2.85% (inactive),6.21%,-3.36%
CCCC#Cc1ccc([C@H]2[C@@H](CO)N3CCCCN(C(=O)c4ccc5c(c4)OCO5)C[C@@H]23)cc1,-4.6% (inactive),3.84%,-8.43%
CC(C)NC(=O)N1[C@H](CO)[C@@H]2c3ccccc3N(C(=O)Nc3cccc(Cl)c3)C[C@@H]21,5.76% (inactive),2.62%,3.13%
CCC(=O)N1CCC2(CC1)CN(Cc1cccc(Cl)c1)[C@@H](CO)c1c2c2ccc(OC)cc2n1C,-5.44% (inactive),-3.43%,-2.02%
CN1CCN(C(=O)C[C@@H]2CC[C@@H]3[C@H](COC[C@@H](O)CN3Cc3cccc(F)c3)O2)CC1,4.3% (inactive),-1.22%,5.51%
CC(C)[C@@H]1COCn2nncc2CCCC(=O)N1,-6.02% (inactive),7.14%,-13.2%
CCC(=O)N1CC2(C1)CN(Cc1nccs1)[C@@H](CO)c1c2c2ccc(OC)cc2n1C,20% (inactive),2.76%,17.3%
CN1c2ccc(-c3ccccc3F)cc2[C@@H]2[C@@H](CCN2C(=O)CN2CCOCC2)[C@H]1CO,0.948% (inactive),9.9%,-8.96%
CCCNC(=O)C[C@H]1CC[C@H]2[C@@H](COc3ccc(NC(=O)Nc4c(C)noc4C)cc3C(=O)N2C)O1,1.35% (inactive),1.62%,-0.269%
C[C@@H]1CN([C@@H](C)CO)C(=O)c2c(c3ccccc3n2C)-c2ccccc2CO[C@H]1CN(C)Cc1cccc(C(=O)O)c1,-0.025% (inactive),-8.31%,8.28%
CN(C)C(=O)C[C@@H]1C[C@H]2c3cc(NC(=O)Nc4ccccc4F)ccc3O[C@H]2[C@@H](CO)O1,1.79% (inactive),4.62%,-2.83%
COc1ccccc1C#Cc1cnc2c(c1)C(=O)N([C@@H](C)CO)C[C@@H](C)[C@H](CN(C)C(=O)CN(C)C)O2,-1.64% (inactive),-4.12%,2.47%
COc1ccc2c3c(n(C)c2c1)[C@H](CO)N(Cc1ccccc1F)CC31CN(C(=O)C2CCC2)C1,6.19% (inactive),3.73%,2.45%
CCCNC(=O)Nc1ccc2c(c1)C(=O)N(C)C[C@H](OC)[C@H](C)CN[C@@H](C)CO2,5.48% (inactive),4.45%,1.03%
